# Data reported in PubChem BioAssay (NCI).
# Values joined by “and” are separate entries in the source; they are usually repeats but may differ in a detail not shown here. Equal entries are not always repeated. Compounds without any hit were thinned out: in the full panel of roughly 83,000, 20% have a hit.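 In brief: 96-well plates, 48 h treatment, single concentration, percent growth endpoint.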 Active and inactive are the calls of the source. The calls were made as follows: active = growth percent below 10; inactive = the rest.
# Tests used:
# Assay in all cases: NCI-60 one-dose screen, 48 h (100 = growth as untreated, 0 = no growth, -100 = all killed)
# [1] = tested on: SK-MEL-2 melanoma
# [2] = tested on: EKVX NSCLC
# [3] = tested on: UO-31 renal
# [4] = tested on: TK-10 renal
# [5] = tested on: ACHN renal; conditions: 10 µM unless noted
# [6] = tested on: A498 renal
# [7] = tested on: MOLT-4 leukemia
# [8] = tested on: SR leukemia
# [9] = tested on: RPMI-8226 leukemia
# [10] = tested on: OVCAR-8 ovarian
# [11] = tested on: OVCAR-5 ovarian
# [12] = tested on: OVCAR-4 ovarian
# [13] = tested on: SK-OV-3 ovarian
# [14] = tested on: IGROV1 ovarian
# [15] = tested on: OVCAR-3 ovarian
# [16] = tested on: HS 578T breast
# [17] = tested on: NCI/ADR-RES ovarian
# [18] = tested on: SN12C renal
# [19] = tested on: CAKI-1 renal; conditions: 10 µM unless noted
# [20] = tested on: CCRF-CEM leukemia; conditions: 10 µM unless noted
smiles,measurement,setting,value
CC(=O)/C=C/c1ccc(OCc2ccc(Cl)cc2)cc1,growth,[1]; 10 µM,101% (inactive)
same,growth,[1]; 100 µM,4.19% (active)
same,growth,[2]; 10 µM,116% (inactive)
same,growth,[2]; 100 µM,28.8% (inactive)
same,growth,[3]; 10 µM,91.4% (inactive)
same,growth,[3]; 100 µM,21% (inactive)
same,growth,[4]; 10 µM,77.6% (inactive)
same,growth,[4]; 100 µM,27.9% (inactive)
same,growth,[5],109% (inactive)
same,growth,[6]; 10 µM,82.6% (inactive)
same,growth,[6]; 100 µM,12.1% (inactive)
same,growth,[7]; 10 µM,92.8% (inactive)
same,growth,[7]; 100 µM,16.7% (inactive)
same,growth,[8]; 10 µM,98% (inactive)
same,growth,[8]; 100 µM,30% (inactive)
same,growth,[9]; 10 µM,87.9% (inactive)
same,growth,[9]; 100 µM,24.2% (inactive)
same,growth,[10]; 10 µM,90.1% (inactive)
same,growth,[10]; 100 µM,34.4% (inactive)
same,growth,[11]; 10 µM,109% (inactive)
same,growth,[11]; 100 µM,75% (inactive)
same,growth,[12]; 10 µM,101% (inactive)
same,growth,[12]; 100 µM,43.4% (inactive)
same,growth,[13]; 10 µM,110% (inactive)
same,growth,[13]; 100 µM,38.8% (inactive)
same,growth,[14]; 10 µM,106% (inactive)
same,growth,[14]; 100 µM,61.4% (inactive)
same,growth,[15]; 10 µM,102% (inactive)
same,growth,[15]; 100 µM,50.7% (inactive)
same,growth,[16]; 10 µM,97.3% (inactive)
same,growth,[16]; 100 µM,51.9% (inactive)
same,growth,[17]; 10 µM,96.5% (inactive)
same,growth,[17]; 100 µM,18% (inactive)
Cn1cc2c(=O)nc3c(-c4nc5ccccc5[nH]4)n[nH]n3c2n1,growth,[1]; 10 µM unless noted,30.4% (inactive)
same,growth,[2]; 10 µM unless noted,95.6% (inactive)
same,growth,[18]; 10 µM unless noted,77.9% (inactive)
same,growth,[3]; 10 µM unless noted,90.8% (inactive)
same,growth,[4]; 10 µM unless noted,120% (inactive)
same,growth,[5],98.1% (inactive)
same,growth,[19],86.8% (inactive)
same,growth,[6]; 10 µM unless noted,58.7% (inactive)
same,growth,[20],6.27% (active)
same,growth,[7]; 10 µM unless noted,47.8% (inactive)
same,growth,[8]; 10 µM unless noted,32.2% (inactive)
same,growth,[9]; 10 µM unless noted,50.6% (inactive)
same,growth,[10]; 10 µM unless noted,70.9% (inactive)
same,growth,[11]; 10 µM unless noted,126% (inactive)
same,growth,[12]; 10 µM unless noted,90.6% (inactive)
same,growth,[13]; 10 µM unless noted,85.2% (inactive)
same,growth,[14]; 10 µM unless noted,91.8% (inactive)
same,growth,[15]; 10 µM unless noted,73.4% (inactive)
same,growth,[16]; 10 µM unless noted,93.5% (inactive)
same,growth,[17]; 10 µM unless noted,95.1% (inactive)
CC(=O)/C=C/c1ccc(N(CCO)Cc2ccc(C(C)(C)C)cc2)cc1,growth,[1]; 10 µM,93.3% (inactive)
same,growth,[1]; 100 µM,-75.2% (active)
same,growth,[2]; 10 µM,57.4% (inactive)
same,growth,[2]; 100 µM,-86.5% (active)
same,growth,[3]; 10 µM,47.2% (inactive)
same,growth,[3]; 100 µM,-100% (active)
same,growth,[4]; 10 µM,96.7% (inactive)
same,growth,[4]; 100 µM,-96.7% (active)
same,growth,[5],80.5% (inactive)
same,growth,[20],-47.9% [100 µM] (active)
same,growth,[7]; 10 µM,54% (inactive)
same,growth,[7]; 100 µM,-47.4% (active)
same,growth,[8]; 10 µM,83% (inactive)
same,growth,[8]; 100 µM,-62.1% (active)
same,growth,[9]; 10 µM,84.7% (inactive)
same,growth,[9]; 100 µM,-34.9% (active)
same,growth,[10]; 10 µM,80.7% (inactive)
same,growth,[10]; 100 µM,-81.1% (active)
same,growth,[11]; 10 µM,78.2% (inactive)
same,growth,[11]; 100 µM,-98.5% (active)
same,growth,[12]; 10 µM,65.7% (inactive)
same,growth,[12]; 100 µM,-89.2% (active)
same,growth,[13]; 10 µM,83.7% (inactive)
same,growth,[13]; 100 µM,-99% (active)
same,growth,[14]; 10 µM,96.6% (inactive)
same,growth,[14]; 100 µM,-65.9% (active)
same,growth,[15]; 10 µM,84.4% (inactive)
same,growth,[15]; 100 µM,-95% (active)
same,growth,[16]; 10 µM,65% (inactive)
same,growth,[16]; 100 µM,-52.9% (active)
same,growth,[17]; 10 µM,67% (inactive)
same,growth,[17]; 100 µM,-88.3% (active)
CCCCCCCCCCCCCCCC[N+](C)(C)CCN(Cc1ccc(OC)cc1)c1ncccn1,growth,[1]; 10 µM unless noted,59.8% (inactive)
same,growth,[2]; 10 µM unless noted,-84.6% (active)
same,growth,[18]; 10 µM unless noted,-57.9% (active) and 34% (inactive)
same,growth,[3]; 10 µM unless noted,9.57% (active) and 80.3% (inactive)
same,growth,[4]; 10 µM unless noted,-90.3% (active) and 71.7% (inactive)
same,growth,[5],45.7% (inactive) and 67% (inactive)
same,growth,[19],44.1% (inactive)
same,growth,[6]; 10 µM unless noted,-70.4% (active)
same,growth,[20],-53.1% (active) and 23.7% (inactive)
same,growth,[7]; 10 µM unless noted,-52% (active) and 23.9% (inactive)
same,growth,[8]; 10 µM unless noted,-45.2% (active) and 56.8% (inactive)
same,growth,[9]; 10 µM unless noted,27.2% (inactive)
same,growth,[10]; 10 µM unless noted,-72.8% (active) and 56.4% (inactive)
same,growth,[11]; 10 µM unless noted,-37% (active) and 67.2% (inactive)
same,growth,[12]; 10 µM unless noted,-8.05% (active) and 31.3% (inactive)
same,growth,[13]; 10 µM unless noted,14.6% (inactive) and 67.4% (inactive)
same,growth,[14]; 10 µM unless noted,-70.4% (active)
same,growth,[15]; 10 µM unless noted,-100% (active) and 45.5% (inactive)
same,growth,[16]; 10 µM unless noted,-72.9% (active) and 84.5% (inactive)
same,growth,[17]; 10 µM unless noted,72.2% (inactive) and 105% (inactive)
COc1ccc(/C=C/C(=O)c2cc3c(N)c(C(=O)Nc4ccccc4Cl)sc3nc2C)cc1,growth,[1]; 10 µM unless noted,30.6% (inactive)
same,growth,[2]; 10 µM unless noted,66.8% (inactive)
same,growth,[18]; 10 µM unless noted,53.8% (inactive)
same,growth,[3]; 10 µM unless noted,-10.2% (active)
same,growth,[4]; 10 µM unless noted,20.4% (inactive)
same,growth,[5],10.2% (inactive)
same,growth,[19],31.9% (inactive)
same,growth,[6]; 10 µM unless noted,30.9% (inactive)
same,growth,[20],58.9% (inactive)
same,growth,[7]; 10 µM unless noted,36.2% (inactive)
same,growth,[8]; 10 µM unless noted,53.1% (inactive)
same,growth,[9]; 10 µM unless noted,53% (inactive)
same,growth,[10]; 10 µM unless noted,40.3% (inactive)
same,growth,[11]; 10 µM unless noted,79% (inactive)
same,growth,[12]; 10 µM unless noted,-13% (active)
same,growth,[13]; 10 µM unless noted,58.5% (inactive)
same,growth,[14]; 10 µM unless noted,26.9% (inactive)
same,growth,[15]; 10 µM unless noted,21.1% (inactive)
same,growth,[16]; 10 µM unless noted,10.3% (inactive)
same,growth,[17]; 10 µM unless noted,42.9% (inactive)
CC(=O)/C=C/c1ccc(OCc2ccc(C(C)(C)C)cc2)cc1,growth,[1]; 10 µM,91.5% (inactive)
same,growth,[1]; 100 µM,-21.6% (active)
same,growth,[2]; 10 µM,95.1% (inactive)
same,growth,[2]; 100 µM,24.8% (inactive)
same,growth,[18]; 10 µM,80% (inactive)
same,growth,[18]; 100 µM,28.1% (inactive)
same,growth,[3]; 10 µM,68.6% (inactive)
same,growth,[3]; 100 µM,14.8% (inactive)
same,growth,[4]; 10 µM,111% (inactive)
same,growth,[4]; 100 µM,55.1% (inactive)
same,growth,[5],82.6% (inactive)
same,growth,[6]; 10 µM,80.4% (inactive)
same,growth,[6]; 100 µM,-94.2% (active)
same,growth,[20],28% [100 µM] (inactive)
same,growth,[7]; 10 µM,68.3% (inactive)
same,growth,[7]; 100 µM,13.1% (inactive)
same,growth,[8]; 10 µM,65.9% (inactive)
same,growth,[8]; 100 µM,29.5% (inactive)
same,growth,[9]; 10 µM,67.6% (inactive)
same,growth,[9]; 100 µM,0.803% (active)
same,growth,[10]; 10 µM,90.5% (inactive)
same,growth,[10]; 100 µM,23.2% (inactive)
same,growth,[11]; 10 µM,89% (inactive)
same,growth,[11]; 100 µM,37.6% (inactive)
same,growth,[12]; 10 µM,74% (inactive)
same,growth,[12]; 100 µM,33.8% (inactive)
same,growth,[13]; 10 µM,77.8% (inactive)
same,growth,[13]; 100 µM,39.5% (inactive)
same,growth,[14]; 10 µM,98.6% (inactive)
same,growth,[14]; 100 µM,81.6% (inactive)
